Data from PubChem BioAssay AID1159580 (chemical genetic matrix, 2015).
Several values for one entry are separate records, joined by “and”; a condition that tells them apart may be missing. Identical values can stand only once. Out of some 5,500 compounds screened, about 2,000 (36%) were called active. Roughly 18% stayed inconclusive and do not appear here. The list shows a part of the results. Values without a mark were called inactive. Rule as the data show it: active = normalized growth mostly below about 0.91 (no sharp cut-off); inconclusive = no clear call, values can overlap the other calls; inactive = mostly above about 0.92.

Assay: chemical genetic growth profiling, strain panel (AID 1159580);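 also: tested at 20 µM; growth read once vehicle control cultures reached saturation at 30 °C; 1 = growth at the plate median or of vehicle wells; lower values mean less growth of the strain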
Conditions: S. cerevisiae deletion strains, growth OD

For `CN(C)CCC=C1c2ccccc2CCc2ccccc21`, the normalized growth (locus YAL013W, strain DEP1, hits give low values) was 0.992, the normalized growth (locus YAL021C, strain ccr4, hits give low values) was 0.896 (active) and the normalized growth (locus YAL026C, strain drs2, hits give low values) was 0.894 (active). It also gave a normalized growth (locus YAL030W, strain snc1, hits give low values) of 0.995, a normalized growth (locus YAL040C, strain CLN3, hits give low values) of 1 and a normalized growth (locus YBL061C, strain skt5, hits give low values) of 0.991. For the same molecule, the normalized growth (locus YBR009C, strain hhf1, hits give low values) was 0.913, the normalized growth (locus YBR021W, strain FUR4, hits give low values) was 1 and the normalized growth (locus YBR023C, strain chs3, hits give low values) was 0.975. For the same molecule, the normalized growth (locus YBR171W, strain sec66, hits give low values) was 0.969, the normalized growth (locus YBR229C, strain ROT2, hits give low values) was 1 and the normalized growth (locus YBR231C, strain swc5, hits give low values) was 1. For the same molecule, the normalized growth (locus YBR279W, strain paf1, hits give low values) was 0.958, the normalized growth (locus YCL011C, strain gbp2, hits give low values) was 0.946 and the normalized growth (locus YCL016C, strain dcc1, hits give low values) was 0.958. For the same molecule, the normalized growth (locus YCL029C, strain bik1, hits give low values) was 1, the normalized growth (locus YCL061C, strain MRC1, hits give low values) was 0.993 and the normalized growth (locus YCL069W, strain vba3, hits give low values) was 0.987. The normalized growth (locus YCR088W, strain abp1, hits give low values) was 0.953, the normalized growth (locus YDL005C, strain med2, hits give low values) was 0.993 and the normalized growth (locus YDL035C, strain GPR1, hits give low values) was 1.02. It also gave a normalized growth (locus YDL040C, strain nat1, hits give low values) of 0.989, a normalized growth (locus YDL074C, strain BRE1, hits give low values) of 0.999 and a normalized growth (locus YDL101C, strain DUN1, hits give low values) of 1.01. The normalized growth (locus YDL134C, strain PPH21, hits give low values) was 0.998, the normalized growth (locus YDL185W, strain tfp1, hits give low values) was 1 and the normalized growth (locus YDL192W, strain arf1, hits give low values) was 0.996. For the same molecule, the normalized growth (locus YDR001C, strain nth1, hits give low values) was 0.963, the normalized growth (locus YDR069C, strain doa4, hits give low values) was 0.955 and the normalized growth (locus YDR101C, strain arx1, hits give low values) was 0.995. For the same molecule, the normalized growth (locus YDR137W, strain rgp1, hits give low values) was 1.19 [resistant] (active), the normalized growth (locus YDR159W, strain sac3, hits give low values) was 0.962 and the normalized growth (locus YDR162C, strain NBP2, hits give low values) was 1.02. For the same molecule, the normalized growth (locus YDR195W, strain ref2) was 1.07, the normalized growth (locus YDR297W, strain sur2, hits give low values) was 0.975 and the normalized growth (locus YDR318W, strain mcm21, hits give low values) was 1. The normalized growth (locus YDR334W, strain swr1, hits give low values) was 0.98, the normalized growth (locus YDR335W, strain msn5, hits give low values) was 0.973 and the normalized growth (locus YDR363W, strain ESC2, hits give low values) was 1. It also gave a normalized growth (locus YDR388W, hits give low values) of 1, a normalized growth (locus YDR392W, strain spt3, hits give low values) of 0.922 and a normalized growth (locus YDR502C, strain sam2, hits give low values) of 0.992. It also gave a normalized growth (locus YEL003W, strain gim4, hits give low values) of 0.978, a normalized growth (locus YEL037C, strain rad23, hits give low values) of 0.984 and a normalized growth (locus YEL061C, strain CIN8 (second series), hits give low values) of 0.988. The normalized growth (locus YEL061C, strain CIN8, hits give low values) was 1.01, the normalized growth (locus YER002W, strain NOP16, hits give low values) was 1.01 and the normalized growth (locus YER015W, strain faa2, hits give low values) was 0.913 (active). It also gave a normalized growth (locus YER016W, strain bim1, hits give low values) of 0.951, a normalized growth (locus YER110C, hits give low values) of 1 and a normalized growth (locus YER111C, strain swi4, hits give low values) of 0.97. It also gave a normalized growth (locus YER155C, strain BEM2 (second series), hits give low values) of 1, a normalized growth (locus YER155C, strain BEM2, hits give low values) of 1 and a normalized growth (locus YER167W, strain BCK2, hits give low values) of 1.01. The normalized growth (locus YFR010W, strain ubp6, hits give low values) was 0.94, the normalized growth (locus YGL078C, strain dbp3, hits give low values) was 0.986 and the normalized growth (locus YGL086W, strain mad1, hits give low values) was 1. For the same molecule, the normalized growth (locus YGL167C, strain pmr1, hits give low values) was 0.995, the normalized growth (locus YGL173C, strain kem1, hits give low values) was 0.966 and the normalized growth (locus YGL227W, strain vid30, hits give low values) was 0.994. For the same molecule, the normalized growth (locus YGL240W, strain doc1, hits give low values) was 0.999, the normalized growth (locus YGL248W, strain PDE1, hits give low values) was 1.01 and the normalized growth (locus YGL253W, strain hxk2, hits give low values) was 0.953. For the same molecule, the normalized growth (locus YGR078C, strain PAC10, hits give low values) was 1, the normalized growth (locus YGR135W, strain pre9, hits give low values) was 0.994 and the normalized growth (locus YGR229C, strain SMI1, hits give low values) was 0.975. For the same molecule, the normalized growth (locus YGR252W, strain gcn5, hits give low values) was 0.944, the normalized growth (locus YHR013C, strain ard1, hits give low values) was 0.875 and the normalized growth (locus YHR027C, strain rpn1, hits give low values) was 0.864 (active). For the same molecule, the normalized growth (locus YHR030C, strain SLT2, hits give low values) was 1.01 and 1.08, the normalized growth (locus YHR079C, strain IRE1 (second series), hits give low values) was 0.994 and the normalized growth (locus YHR079C, strain IRE1, hits give low values) was 1.05. The normalized growth (locus YHR094C, strain hxt1, hits give low values) was 0.992, the normalized growth (locus YHR129C, strain ARP1, hits give low values) was 1.01 and the normalized growth (locus YHR142W, strain chs7, hits give low values) was 0.919. It also gave a normalized growth (locus YHR200W, strain rpn10, hits give low values) of 0.995, a normalized growth (locus YIL066C, strain RNR3, hits give low values) of 1.02 and a normalized growth (locus YIL073C, strain SPO22, hits give low values) of 1.05. For the same molecule, the normalized growth (locus YIL125W, strain kgd1, hits give low values) was 0.997, the normalized growth (locus YIR030C, strain dcg1, hits give low values) was 0.992 and the normalized growth (locus YJL092W, strain hpr5, hits give low values) was 0.979. The normalized growth (locus YJL095W, strain BCK1 (second series), hits give low values) was 0.978, the normalized growth (locus YJL095W, strain BCK1, hits give low values) was 1.01 and 1.05 and the normalized growth (locus YJL115W, strain asf1, hits give low values) was 0.974. For the same molecule, the normalized growth (locus YJL129C, strain trk1, hits give low values) was 1.01, the normalized growth (locus YJL134W, strain LCB3, hits give low values) was 1.01 and the normalized growth (locus YJL154C, strain vps35, hits give low values) was 0.975. It also gave a normalized growth (locus YJL164C, strain tpk1, hits give low values) of 0.974, a normalized growth (locus YJL166W, strain qcr8, hits give low values) of 0.988 and a normalized growth (locus YJL168C, strain set2, hits give low values) of 1.01. It also gave a normalized growth (locus YJL187C, strain SWE1 (second series), hits give low values) of 1.01, a normalized growth (locus YJL187C, strain SWE1, hits give low values) of 0.985 and a normalized growth (locus YJR043C, strain POL32, hits give low values) of 1.01.
